The test system of this test is P. falciparum stage V gametocytes. Further details: BacTiter-Glo ATP luminescence viability of purified stage V gametocytes in 384-well plates, per cent inhibition versus DMSO. The settings on record: 48 h, 5 µM, inhibitor.

Molecules are shown by their SMILES. Where two headings read alike, the source gives them in different places. Hit rate of the full screen: of about 13,000 compounds, about 3,200 (25%) showed an effect of 50% or more. Some of the results follow.

For orientation: % Inhibition means the change of the read-out against control, counted positive when it falls. As for `COc1ccc2nccc([C@@H](O)CN3CCC(NCCNc4cccc(F)c4)CC3)c2c1` [TCMDC-140716], the “% Inhibition” value is recorded as -36.18%.
For the molecule `O=C(Nc1cccc(-c2cccc(-c3nc4ccc(F)cc4[nH]3)c2)c1)Nc1ccc(F)c(F)c1F` [TCMDC-133233], the “% Inhibition” value is reported as -45%.
In the case of `COc1ccc(C(=O)CCC(=O)N(Cc2ccc(-c3ccc(CNCc4cccnc4)cn3)cc2)C2CCN(Cc3ccccc3)CC2)cc1F` [TCMDC-141504], the “% Inhibition” value amounted to 91.04%.
On the same count and under the same terms, as for `COc1cccc(-c2csc(C(=O)NC3CCCCN(Cc4ccc(C(C)(C)C)cc4)C3)c2)c1` (stereo not drawn) [TCMDC-134469], the figure is -86.38%.
On the same count and under the same terms, as for `CN(C)CCNCc1ccc(-c2ccc(-c3nc4ccc(F)cc4[nH]3)cc2)cc1` [TCMDC-132681], the figure is 40.34%; as for `CCc1c(CCNCCCCCCNC(C)Cc2ccc3c(c2CC)OCO3)ccc(OC)c1OC` (stereo not drawn) [TCMDC-132052], 111%; as for `Nc1nc(N)c2c(n1)CCC(c1ccccc1)C2` (stereo not drawn) [TCMDC-137806], -20.76%.
On the same count and under the same terms, as for `COc1ccc(-c2ccc([N+](=O)[O-])cc2C(=O)NCC(C)Oc2ccc(C(F)(F)F)cc2)cc1` (stereo not drawn) [TCMDC-132304], the figure is 94.55%; as for `Cc1cc(C)n2nc(C(=O)Nc3cc(C(F)(F)F)ccc3N3CCOCC3)nc2n1` [TCMDC-123614], 4.468%.
For `COc1ccc2c(CNCCCCCCNCc3c(OC)ccc4cc(OC)ccc34)c(OC)ccc2c1` [TCMDC-137300], the “% Inhibition” value is listed as 117.1%.
Regarding `Cc1cccc2nc(-c3ccc(-c4cccc(CNCCNC(=O)c5ccnn5C)c4)cc3)[nH]c12.O=C(O)C(F)(F)F` [TCMDC-133011], the “% Inhibition” value stood at 85.89%.
Regarding `Cc1c(F)cc(C(=O)NC2CC2)cc1-c1ccc2c(cnn2S(=O)(=O)c2cccs2)c1` [TCMDC-135215], the “% Inhibition” value is given as -11.35%.
Same read-out and setting: as for `Cc1nc(C)c(CC(=O)Nc2cccc(-c3cccc(-c4nc5ccc(C(F)(F)F)cc5[nH]4)c3)c2)s1` [TCMDC-136995], the figure is 4.513%; as for `Oc1ccc(CN2CCC(N3CCN(CCc4ccccc4)CC3)C(O)C2)cc1Cl` (stereo not drawn) [TCMDC-124627], 21.13%; as for `CN1C(=C2SC(=Nc3ccc4ncccc4c3)N(Cc3ccccc3)C2=O)Sc2ccc(Cl)cc21` [TCMDC-124118], 3.008%.
Regarding `O=C(Nc1cccc(C(F)(F)F)c1)c1cccc(S(=O)(=O)NCC2CCCN(Cc3ccccc3)C2)c1` (stereo not drawn) [TCMDC-133685], the “% Inhibition” value was -6.422%.
On the same count and under the same terms, the value for `CCc1cc(-c2onc(C)c2-c2cc3ccccc3o2)c(O)cc1OC` [TCMDC-125148] was 5.13%; that for `CCCN1CCC(c2c[nH]c3ccc(NC(=O)Nc4cccc(Cl)c4Cl)cc23)CC1` [TCMDC-139182] was -83.82%.
The same measure, in the same setting: the value for `CC(=O)Nc1cccc(C(=O)Nc2cccc(-c3cccc(-c4nc5ccccc5[nH]4)c3)c2)c1` [TCMDC-132134] was -16.76%; that for `Cc1cc(CNCCCCCCNCc2ccc(Cl)cc2)ccc1O` [TCMDC-140414] was 43.51%; that for `N#Cc1ccc2c(c1)CCN(CCC1CCC(NC(=O)c3cc4ccccc4[nH]3)CC1)CC2` (stereo not drawn) [TCMDC-139633] was -57.67%.
Same read-out and setting: the value for `CN1CCC(NCc2cccc(-c3cccc(S(=O)(=O)NCc4ccccc4)c3)c2)CC1` [TCMDC-132377] was 104%.
On to `CN(C)CCOc1ccc(-c2cc(-c3ccc(Cl)c(O)c3)c(-c3ccnc(N)n3)o2)cc1` [TCMDC-141332], for which the “% Inhibition” value came to 28.72%.
With `Cn1cnc(CCNC(=O)c2cccc(-c3ccc(-c4nc5cc(F)ccc5[nH]4)cc3)c2)c1` [TCMDC-132492], the “% Inhibition” value stood at 7.487%.
For the molecule `COc1cc2nc(NCCn3cccn3)nc(NCCc3ccccc3)c2cc1OC` [TCMDC-135472], the “% Inhibition” value came to 50.26%.
`O=C(Nc1cccc(-c2cccc(-c3nc4ccccc4[nH]3)c2)c1)NC1CC1c1ccccc1` (stereo not drawn) [TCMDC-133253]: for the setting “% Inhibition”, the “% Inhibition” value was -2.475%.
On to `c1ccc([C@H]2CN3CCSC3=N2)cc1` [TCMDC-125847], for which the “% Inhibition” value is 1.326%.
Same read-out and setting: as for `c1ncc(CCNc2nc(Nc3ccc4c(c3)OCO4)nc(NC3CCCC3)n2)[nH]1` [TCMDC-139739], the figure is 13.1%; as for `CC(C)CN1CCCN(Cc2cccc(NC(=O)c3ccc(-c4ccccc4)cc3)c2)CC1` [TCMDC-141841], -91.11%.
The same measure, in the same setting: the value for `CCCCc1ccccc1NS(=O)(=O)c1ccc(OC)c(N2CCNCC2)c1` [TCMDC-139238] was 19.7%.
With `O=C(Nc1ccc(-c2nc3cc4ccccc4cc3[nH]2)cc1)c1cccc(Br)c1` [TCMDC-123806], the “% Inhibition” value turned out to be -9.366%.
Regarding `CC(C)C[C@@H](C(=O)Nc1ccc(Cc2ccc(NC(=O)[C@H](CC(C)C)N(C)C(=O)OC(C)(C)C)cc2)cc1)N(C)C(=O)OC(C)(C)C` [TCMDC-131871], the “% Inhibition” value was 6.615%.
The same measure, in the same setting: as for `CN(CCN1CCC(c2c[nH]c3ccccc23)CC1)c1ccc(-c2nc3cc(Cl)c(Cl)cc3[nH]2)cc1` [TCMDC-139373], the figure is 50.88%.
For the molecule `COc1ccc(NS(=O)(=O)c2ccc(C(=O)Nc3ccc(OC(F)(F)F)cc3)cc2)cc1N1CCN(CC2CC2)CC1` [TCMDC-136298], the “% Inhibition” value turned out to be -1.186%.
Still for that read-out and setting: the value for `COC(=O)c1sc2ccccc2c1NC(=O)c1ccc(C)c(C)c1` [TCMDC-125650] was 21.99%.
As to `COc1cccc(NC(=O)Nc2ccc(Nc3nc(C)cc(N(C)C)n3)cc2)c1` [TCMDC-124959], the “% Inhibition” value stood at 26.66%.
Still for that read-out and setting: as for `CN1CCC(NCc2ccc(-c3ccc(S(=O)(=O)NCc4ccccc4)s3)cc2)CC1` [TCMDC-132231], the figure is 68.61%; as for `Cc1cc2c(/C=C/C(=O)NC3CCC(CCN4CCc5ccc(C#N)cc5CC4)CC3)cccc2[nH]1` (stereo not drawn) [TCMDC-139674], -23%; as for `CCCCCCCN(CCCCCCC)CCCC(=O)Nc1ccnc2ccc(OC)cc12.O=C(O)C(=O)O` [TCMDC-139843], -16.87%.
On the same count and under the same terms, as for `COc1ccc2nccc([C@@H](O)CN3CCC(NC(=O)/C=C/c4cc(F)cc(Br)c4)CC3)c2c1` [TCMDC-141031], the figure is -7.765%; as for `CCCN1CCN(c2cc(NCC)c3c4c(onc24)-c2ccccc2C3=O)CC1` [TCMDC-123898], -28.72%.
Still for that read-out and setting: the value for `C/C=C1\CN2CC[C@H]1C[C@@H]2[C@@H](O)c1ccnc2ccc(O)cc12` [TCMDC-138273] was 7.487%; that for `CC(=O)c1c(Cc2cccc(C(F)(F)F)c2)c[nH]c1C` [TCMDC-124434] was -10.65%; that for `Cc1cccc2nc(-c3ccc(-c4ccc(CNCc5cnn(-c6ccccc6)n5)cc4)cc3)[nH]c12.O=C(O)C(F)(F)F` [TCMDC-132974] was 25.92%.
As to `O=[N+]([O-])c1ccc(Nc2nc(NCc3ccccc3)nc(N/N=C/c3ccccc3[N+](=O)[O-])n2)cc1` [TCMDC-124208], the “% Inhibition” value is 9.563%.
Same read-out and setting: as for `Cc1c(Cl)ccc2sc(N3CCN(C(=O)c4ccc([N+](=O)[O-])o4)CC3)nc12` [TCMDC-125453], the figure is 88.71%; as for `Nc1nccc2ccc(-c3cccc4ncccc34)cc12` [TCMDC-133424], 95.32%; as for `c1ccc2c(c1)ncn2-c1ccnc(Nc2ccncc2)n1` [TCMDC-138908], 15.51%.
In the case of `O=C(c1ccc([N+](=O)[O-])o1)N1CCN(c2ccccc2)CC1` [TCMDC-125833], the “% Inhibition” value is 2.332%.
On to `Cc1ccc(/C=C/C(=O)NCCCCCN2CCC(c3c[nH]c4ccccc34)CC2)cc1` [TCMDC-139236], for which the “% Inhibition” value was 53.65%.
Same read-out and setting: the value for `COc1ccc2nc(-c3ccccc3)cc(NN=Cc3ccc([N+](=O)[O-])cc3)c2c1` [TCMDC-142045] was 15.04%.
`COc1ccc2nc(-c3cccc(C)n3)nc(Nc3ccncc3)c2c1` [TCMDC-134670]: the “% Inhibition” value was 106.1%.
As for `CCN(CC)CCN(Cc1ccc(-c2ccc(C(F)(F)F)cc2)cc1)C(=O)Cn1c(CCc2cccc(F)c2F)nc(=O)c2ccc(F)cc21` [TCMDC-141095], the “% Inhibition” value turned out to be 68.69%.
As to `COc1ccc2nc(-c3ccccc3)cc(NCCN(C)C)c2c1` [TCMDC-123487], the “% Inhibition” value was determined as -6.807%.
Take `Nc1nc(N)c2c(ccc3ccccc32)n1` [TCMDC-131942]: the “% Inhibition” value is recorded as 19.03%.
Turning to `CS(=O)(=O)c1ccc2nc(-c3cc(-c4cccc(F)c4)cnc3N)[nH]c2c1` [TCMDC-133134], the “% Inhibition” value is 32.71%.
Regarding `CCCc1cnc2nc(N)nc(N)c2c1C` [TCMDC-138066], the “% Inhibition” value is listed as 12.33%.
The same measure, in the same setting: as for `O=C(Nc1ccc2ccccc2c1)N(CCCn1ccnc1)Cc1csc(-c2ccc(CNCc3ccccc3)cc2)n1` [TCMDC-141798], the figure is 15.32%; as for `Cc1cccc2nc(-c3cccc(-c4ccc(CNCc5ccc(S(C)(=O)=O)cc5)cc4)c3)[nH]c12.O=C(O)C(F)(F)F` [TCMDC-132898], -16.63%; as for `CCCNCc1ccc(-c2ccc(CN(CCOC)C(=O)/C=C/c3ccccc3C)cc2)nc1` [TCMDC-141546], 40.67%.
Still for that read-out and setting: the value for `O=C(NCc1ccccc1)c1nn(CCCN2CCC(N3CCCC3)CC2)cc1-c1ccc(Cl)c(Cl)c1` [TCMDC-141728] was 73.12%; that for `NC(=O)c1cc(-c2ccccc2)cc2c(C3CCC(NCc4ccccc4)C3)c[nH]c12` (stereo not drawn) [TCMDC-136335] was 119.1%; that for `CC[C@H]1CN2CC[C@@H]1C[C@H]2[C@H](O)c1cc(-c2ccc(Cl)c(Cl)c2)nc2ccc(O)cc12` [TCMDC-141362] was 95.45%.
The same measure, in the same setting: the value for `CC(C)(C)c1ccc(/C=C/C(=O)NCCCCCN2CCC(c3c[nH]c4ccccc34)CC2)cc1` [TCMDC-139247] was 18.04%.
With `CCCc1cc(Cc2cnc(N)nc2N)cc(CCC)c1OC` [TCMDC-137694], the “% Inhibition” value is -10.37%.
`Cc1cc(-c2cnc(N)c(-c3ccc(N4CCN(C)CC4)nc3)c2)cc(C)c1O` [TCMDC-133346]: the “% Inhibition” value is recorded as -63.65%.
